# Test results reported in PubChem BioAssay AID1159580 (chemical genetic matrix, 2015).
# Screen size: about 5,500 compounds; about 2,000 (36%) were called active. Not shown: some 18% with an inconclusive outcome. This is one part of the list. A number with no mark means an inactive call. Rule as the data show it: active = normalized growth mostly below about 0.91 (no sharp cut-off); inconclusive = no clear call, values can overlap the other calls; inactive = mostly above about 0.92.
# Experiment: chemical genetic growth profiling, strain panel (AID 1159580);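 also: tested at 20 µM; growth read once vehicle control cultures reached saturation at 30 °C; 1 = growth at the plate median or of vehicle wells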
# Details: growth OD
# [1] = S. cerevisiae deletion strains, locus YAL013W, strain DEP1, stronger effect = lower value
# [2] = S. cerevisiae deletion strains, locus YBR229C, strain ROT2, stronger effect = lower value
# [3] = S. cerevisiae deletion strains, locus YDL101C, strain DUN1, stronger effect = lower value
# [4] = S. cerevisiae deletion strains, locus YDR150W, strain NUM1, stronger effect = lower value
# [5] = S. cerevisiae deletion strains, locus YEL061C, strain CIN8, stronger effect = lower value
# [6] = S. cerevisiae deletion strains, locus YGR078C, strain PAC10, stronger effect = lower value
# [7] = S. cerevisiae deletion strains, locus YHR030C, strain SLT2, stronger effect = lower value
# [8] = S. cerevisiae deletion strains, locus YJR043C, strain POL32, stronger effect = lower value
# [9] = S. cerevisiae deletion strains, locus YJR075W, strain HOC1, stronger effect = lower value
# [10] = S. cerevisiae deletion strains, locus YLR039C, strain RIC1, stronger effect = lower value
# [11] = S. cerevisiae deletion strains, locus YLR262C, strain YPT6, stronger effect = lower value
# [12] = S. cerevisiae deletion strains, locus YMR263W, strain SAP30, stronger effect = lower value
# [13] = S. cerevisiae deletion strains, locus YNL128W, strain TEP1, stronger effect = lower value
# [14] = S. cerevisiae deletion strains, locus YNL153C, strain GIM3, stronger effect = lower value
# [15] = S. cerevisiae deletion strains, locus YNL322C, strain KRE1, stronger effect = lower value
# [16] = S. cerevisiae deletion strains, locus YOL006C, strain TOP1, stronger effect = lower value
# [17] = S. cerevisiae deletion strains, locus YPL055C, strain LGE1, stronger effect = lower value
# [18] = S. cerevisiae deletion strains, locus YPL241C, strain CIN2, stronger effect = lower value
# [19] = S. cerevisiae strains, strain wild type, stronger effect = lower value
structure (smiles),measurement,setting,value
COC(=O)CCC(=O)O[C@H]1CCC2(C)C(CCC3C2C(=O)[C@@H](O)C2(C)C3CC3OC4(CCC(C)CO4)[C@@H](C)C32)C1 (stereo partly specified),normalized growth,[1],0.991
same,normalized growth,"S. cerevisiae deletion strains, locus YBR021W, strain FUR4, stronger effect = lower value",1.01
same,normalized growth,[2],1.01
same,normalized growth,"S. cerevisiae deletion strains, locus YCL029C, strain bik1, stronger effect = lower value",0.997
same,normalized growth,"S. cerevisiae deletion strains, locus YDL035C, strain GPR1, stronger effect = lower value",0.993
same,normalized growth,"S. cerevisiae deletion strains, locus YDL074C, strain BRE1, stronger effect = lower value",0.997
same,normalized growth,[3],1.02
same,normalized growth,"S. cerevisiae deletion strains, locus YDL134C, strain PPH21, stronger effect = lower value",1
same,normalized growth,"S. cerevisiae deletion strains, locus YDL185W, strain tfp1, stronger effect = lower value",0.996
same,normalized growth,"S. cerevisiae deletion strains, locus YDL192W, strain arf1, stronger effect = lower value",1
same,normalized growth,"S. cerevisiae deletion strains, locus YDR101C, strain arx1, stronger effect = lower value",0.997
same,normalized growth,[4],1
same,normalized growth,"S. cerevisiae deletion strains, locus YDR162C, strain NBP2, stronger effect = lower value",1
same,normalized growth,"S. cerevisiae deletion strains, locus YDR318W, strain mcm21, stronger effect = lower value",0.996
same,normalized growth,"S. cerevisiae deletion strains, locus YDR388W, stronger effect = lower value",0.994
same,normalized growth,"S. cerevisiae deletion strains, locus YDR502C, strain sam2, stronger effect = lower value",1
same,normalized growth,[5],1.01
same,normalized growth,"S. cerevisiae deletion strains, locus YER110C, stronger effect = lower value",0.996
same,normalized growth,"S. cerevisiae deletion strains, locus YER155C, strain BEM2, stronger effect = lower value",1.01
same,normalized growth,"S. cerevisiae deletion strains, locus YER167W, strain BCK2, stronger effect = lower value",1.02
same,normalized growth,"S. cerevisiae deletion strains, locus YGL078C, strain dbp3, stronger effect = lower value",0.991
same,normalized growth,"S. cerevisiae deletion strains, locus YGL086W, strain mad1, stronger effect = lower value",1
same,normalized growth,"S. cerevisiae deletion strains, locus YGL248W, strain PDE1, stronger effect = lower value",1
same,normalized growth,[6],1.02
same,normalized growth,"S. cerevisiae deletion strains, locus YGR135W, strain pre9, stronger effect = lower value",1
same,normalized growth,"S. cerevisiae deletion strains, locus YGR229C, strain SMI1, stronger effect = lower value",1.01
same,normalized growth,"S. cerevisiae deletion strains, locus YGR252W, strain gcn5, stronger effect = lower value",0.963
same,normalized growth,[7],1.01
same,normalized growth,"S. cerevisiae deletion strains, locus YHR079C, strain IRE1 (second series), stronger effect = lower value",0.991
same,normalized growth,"S. cerevisiae deletion strains, locus YHR094C, strain hxt1, stronger effect = lower value",0.998
same,normalized growth,"S. cerevisiae deletion strains, locus YHR129C, strain ARP1, stronger effect = lower value",0.999
same,normalized growth,"S. cerevisiae deletion strains, locus YHR200W, strain rpn10, stronger effect = lower value",1
same,normalized growth,"S. cerevisiae deletion strains, locus YIL066C, strain RNR3, stronger effect = lower value",1.01
same,normalized growth,"S. cerevisiae deletion strains, locus YIL073C, strain SPO22, stronger effect = lower value",1
same,normalized growth,"S. cerevisiae deletion strains, locus YIL125W, strain kgd1, stronger effect = lower value",1.01
same,normalized growth,"S. cerevisiae deletion strains, locus YIR030C, strain dcg1, stronger effect = lower value",0.998
same,normalized growth,"S. cerevisiae deletion strains, locus YJL095W, strain BCK1, stronger effect = lower value",0.989
same,normalized growth,"S. cerevisiae deletion strains, locus YJL134W, strain LCB3, stronger effect = lower value",1.01
same,normalized growth,"S. cerevisiae deletion strains, locus YJL168C, strain set2, stronger effect = lower value",0.994
same,normalized growth,"S. cerevisiae deletion strains, locus YJL187C, strain SWE1 (second series), stronger effect = lower value",1
same,normalized growth,[8],1
same,normalized growth,[9],1.02
same,normalized growth,"S. cerevisiae deletion strains, locus YKL009W, strain mrt4, stronger effect = lower value",0.998
same,normalized growth,"S. cerevisiae deletion strains, locus YKL068W, stronger effect = lower value",0.999
same,normalized growth,"S. cerevisiae deletion strains, locus YKL085W, strain MDH1 (second series), stronger effect = lower value",0.996
same,normalized growth,"S. cerevisiae deletion strains, locus YKL085W, strain MDH1, stronger effect = lower value",0.996
same,normalized growth,"S. cerevisiae deletion strains, locus YKL190W, strain CNB1, stronger effect = lower value",1.01
same,normalized growth,"S. cerevisiae deletion strains, locus YKR001C, strain vps1, stronger effect = lower value",0.993
same,normalized growth,[10],0.996
same,normalized growth,"S. cerevisiae deletion strains, locus YLR058C, strain SHM2, stronger effect = lower value",1
same,normalized growth,"S. cerevisiae deletion strains, locus YLR102C, strain apc9, stronger effect = lower value",0.996
same,normalized growth,[11],0.984
same,normalized growth,"S. cerevisiae deletion strains, locus YLR268W, strain sec22, stronger effect = lower value",1
same,normalized growth,"S. cerevisiae deletion strains, locus YLR330W, strain CHS5, stronger effect = lower value",1.01
same,normalized growth,"S. cerevisiae deletion strains, locus YLR342W, strain FKS1 (second series), stronger effect = lower value",1.02
same,normalized growth,"S. cerevisiae deletion strains, locus YLR371W, strain rom2, stronger effect = lower value",1
same,normalized growth,"S. cerevisiae deletion strains, locus YLR418C, strain cdc73, stronger effect = lower value",0.982
same,normalized growth,"S. cerevisiae deletion strains, locus YML016C, strain PPZ1, stronger effect = lower value",1.01
same,normalized growth,"S. cerevisiae deletion strains, locus YML032C, strain rad52, stronger effect = lower value",1.01
same,normalized growth,"S. cerevisiae deletion strains, locus YML124C, strain tub3, stronger effect = lower value",0.998
same,normalized growth,"S. cerevisiae deletion strains, locus YMR078C, strain ctf18, stronger effect = lower value",0.994
same,normalized growth,"S. cerevisiae deletion strains, locus YMR223W, strain ubp8, stronger effect = lower value",1
same,normalized growth,[12],1.03
same,normalized growth,"S. cerevisiae deletion strains, locus YMR307W, strain GAS1, stronger effect = lower value",0.997
same,normalized growth,"S. cerevisiae deletion strains, locus YNL067W, strain RPL9B, stronger effect = lower value",1.01
same,normalized growth,[13],1.01
same,normalized growth,[14],1.01
same,normalized growth,"S. cerevisiae deletion strains, locus YNL233W, strain BNI4, stronger effect = lower value",1
same,normalized growth,"S. cerevisiae deletion strains, locus YNL250W, strain rad50, stronger effect = lower value",0.999
same,normalized growth,"S. cerevisiae deletion strains, locus YNL271C, strain bni1, stronger effect = lower value",0.995
same,normalized growth,"S. cerevisiae deletion strains, locus YNL298W, strain CLA4, stronger effect = lower value",0.985
same,normalized growth,"S. cerevisiae deletion strains, locus YNL307C, strain MCK1, stronger effect = lower value",0.997
same,normalized growth,[15],1.01
same,normalized growth,"S. cerevisiae deletion strains, locus YNR052C, strain pop2, stronger effect = lower value",1
same,normalized growth,[16],0.943
same,normalized growth,"S. cerevisiae deletion strains, locus YOL012C, strain htz1",1.03
same,normalized growth,"S. cerevisiae deletion strains, locus YOL147C, strain pex11, stronger effect = lower value",1
same,normalized growth,"S. cerevisiae deletion strains, locus YOR061W, strain CKA2, stronger effect = lower value",1
same,normalized growth,"S. cerevisiae deletion strains, locus YOR069W, strain VPS5, stronger effect = lower value",1.01
same,normalized growth,"S. cerevisiae deletion strains, locus YOR136W, strain idh2, stronger effect = lower value",1
same,normalized growth,"S. cerevisiae deletion strains, locus YOR144C, strain elg1, stronger effect = lower value",0.996
same,normalized growth,"S. cerevisiae deletion strains, locus YOR184W, strain ser1, stronger effect = lower value",1.01
same,normalized growth,"S. cerevisiae deletion strains, locus YOR316C, strain cot1, stronger effect = lower value",1
same,normalized growth,[17],1.03
same,normalized growth,[18],1
same,normalized growth,"S. cerevisiae deletion strains, locus YPR119W, strain clb2, stronger effect = lower value",0.988
same,normalized growth,"S. cerevisiae deletion strains, locus YPR141C, strain kar3, stronger effect = lower value",0.997
same,normalized growth,"S. cerevisiae deletion strains, locus YPR163C, strain tif3, stronger effect = lower value",0.998
same,normalized growth,"S. cerevisiae deletion strains, locus YPR167C, strain met16, stronger effect = lower value",1
same,normalized growth,"S. cerevisiae deletion strains, strain wtn01, stronger effect = lower value",1
same,normalized growth,[19],1.04
O=C1Nc2ccc(I)cc2/C1=C/c1cc(Br)c(O)c(Br)c1,normalized growth,"S. cerevisiae deletion strains, locus YAL040C, strain CLN3, stronger effect = lower value",0.966
same,normalized growth,"S. cerevisiae deletion strains, locus YCL061C, strain MRC1 (second series), stronger effect = lower value",0.995
same,normalized growth,[4],0.953
same,normalized growth,"S. cerevisiae deletion strains, locus YDR363W, strain ESC2, stronger effect = lower value",0.942
same,normalized growth,"S. cerevisiae deletion strains, locus YER002W, strain NOP16, stronger effect = lower value",1.01
same,normalized growth,[6],0.919
same,normalized growth,[9],0.979
same,normalized growth,[12],0.991
same,normalized growth,[14],0.666 (active)
same,normalized growth,"S. cerevisiae deletion strains, locus YNL175C, strain NOP13, stronger effect = lower value",0.922
same,normalized growth,"S. cerevisiae deletion strains, locus YNL197C, strain WHI3, stronger effect = lower value",0.97
same,normalized growth,"S. cerevisiae deletion strains, locus YNL224C, strain SQS1, stronger effect = lower value",0.993
same,normalized growth,"S. cerevisiae deletion strains, locus YOR083W, strain WHI5 (second series), stronger effect = lower value",0.665 (active)
COc1ccc(C=C2C(=O)NC(=S)NC2=O)cc1Br,normalized growth,[1],1.02
same,normalized growth,[2],1.03
same,normalized growth,[3],1
same,normalized growth,[4],0.946
same,normalized growth,[5],0.992
same,normalized growth,[6],0.995
same,normalized growth,[7],1.01
same,normalized growth,"S. cerevisiae deletion strains, locus YHR087W, strain rtc3, stronger effect = lower value",0.984
same,normalized growth,[8],0.998
same,normalized growth,[9],1
same,normalized growth,[10],1.07
same,normalized growth,"S. cerevisiae deletion strains, locus YLR058C, strain SHM2 (second series), stronger effect = lower value",1
same,normalized growth,"S. cerevisiae deletion strains, locus YLR085C, strain ARP6, stronger effect = lower value",1.01
same,normalized growth,[11],1.06
same,normalized growth,"S. cerevisiae deletion strains, locus YML094W, strain GIM5, stronger effect = lower value",1
same,normalized growth,"S. cerevisiae deletion strains, locus YMR219W, strain ESC1, stronger effect = lower value",1.01
same,normalized growth,[12],0.928
same,normalized growth,[13],1
same,normalized growth,[14],0.965
same,normalized growth,"S. cerevisiae deletion strains, locus YNL298W, strain CLA4 (second series), stronger effect = lower value",1
same,normalized growth,[15],1.01
same,normalized growth,"S. cerevisiae deletion strains, locus YNR030W, strain Alg12, stronger effect = lower value",0.997
same,normalized growth,[16],1.01
same,normalized growth,[17],0.884
same,normalized growth,[18],1.02
same,normalized growth,"S. cerevisiae deletion strains, locus YPR135W, strain CTF4, stronger effect = lower value",0.968
same,normalized growth,[19],1.01
